# Reference: PubChem BioAssay (Tox21)
# Records with an inconclusive call do not appear. Values without a mark were called inactive. Active and inactive are the calls of the source. Calls come from the whole dose curve; as a rule, active = well fitted activation curve with a large enough effect in the repeat runs; inconclusive = weak or mixed curves; inactive = no such curve, though single readings can be large or run the other way. Positions of bridges follow the written chain, without caps; N, C: chain ends. Non-standard residues stand in square brackets, D forms with d. Residues, ends and D or L forms follow the SMILES beside them. *: point of attachment. X1 = CC[C@@H](C)[C@@H](N)C1=N[C@H](C(=O)*)CS1; d(aIle) = CC[C@H](C)[C@@H](N)C(=O)O; dOrn = NCCC[C@@H](N)C(=O)O
# Biological target: Nuclear receptor subfamily 1 group I member 2 (Homo sapiens) (UniProt O75469)
# Test: CYP3A4 induction through human pregnane X receptor (PXR) by small molecules, qHTS assay (AID 1346984); note: nearly all actives have a fitted effect of over 40% in size
# Settings: DPX-2 HepG2 PXR, CYP3A4-luciferin luminescence, 24 h; series mostly up to 46.1 µM; activation: at the top concentration
# Procedure, shortened: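 Readings come from a luciferase reporter: DPX-2 cells, which are HepG2 cotransfected with PXR and a CYP3A4-promoter construct, were exposed to test compounds for 24 h at 37C before One-Glo detection.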
# % is set by controls: 0 for no effect and ±100 for the full control effect; potency is the fitted concentration of half-maximal effect.
SMILES,activation,Potency
O=C1c2ccccc2CN2C(=O)c3ccccc3CN12,-0.33%,–
CC[C@@H](C)[C@H](N)C(=O)O,1.72%,–
Cc1cc(CC(C)CC(C)(C)C)n(O)c(=O)c1 (stereo not given) (tested in a mixture with another compound),-12.7%,–
NCCO/C=C/[C@H](N)C(=O)O,-11.9%,–
Cc1cc(=O)c(C(=O)N[C@@H](C(=O)N[C@@H]2C(=O)N3C(C(=O)O)=C(CSc4nnnn4C)CS[C@H]23)c2ccc(O)cc2)c[nH]1,-0.184%,–
CC(=O)Oc1cc(C(F)(F)F)ccc1C(=O)O,-16.6% [at 20.6 µM],–
C=C1[C@@H]2CC[C@@H](C2)C1(C)C,4.63%,–
CCCOC(=O)c1ccccc1O,1.5%,–
Cc1cc(C(=O)NCCc2ccc(S(=O)(=O)NC(=O)NN3CCCCCC3)cc2)no1,-7.07%,–
CC[C@@H](C)[C@@H](N)C1=N[C@H](C(=O)N[C@@H](CC(C)C)C(=O)N[C@@H](CCC(=O)O)C(=O)N[C@@H](C(=O)N[C@@H]2CCCCNC(=O)[C@@H](CC(N)=O)NC(=O)[C@@H](CC(=O)O)NC(=O)[C@@H](Cc3cnc[nH]3)NC(=O)[C@@H](Cc3ccccc3)NC(=O)[C@@H]([C@H](C)CC)NC(=O)[C@@H](CCCN)NC2=O)[C@@H](C)CC)CS1 (X1-LE[d(aIle)][dK][dOrn][dI][dF][dH][dD][dN]; lactam 4-C),-6.99% [at 20.6 µM],–
NCC(O)CC(=O)O (stereo not given),-2.43%,–
CC[N+](CC)(CC)CCC(O)(c1ccccc1)C1CCCCC1 (stereo not given),5.6% [at 20.6 µM],–
CC/C=C\C/C=C\C/C=C\C/C=C\C/C=C\C/C=C\CCC(=O)O,-5.1%,–
CN1C(C(=O)Nc2ccccn2)C(=O)c2sc(Cl)cc2S1(=O)=O (stereo not given),2.01%,–
OCC1(CO)COC(C(Cl)(Cl)Cl)OC1,-8.6%,–
O=C(O)[C@@H]1C[C@H](CP(=O)(O)O)CCN1,-4.01%,–
O=C(O)COc1ccccc1/C=N/NC(=O)c1ccncc1,-7.49%,–
CN(C)CCC(O)(c1ccccc1)c1ccccc1Cl (stereo not given),–,12.6 µM (active)
O=C(O)/C=C/C(O)c1ccc(Cl)cc1 (stereo not given),-1.14%,–
O=P(O)(O)C(O)(Cn1ccnc1)P(=O)(O)O,-5.25%,–

SMILES,activation,Potency
Cc1c(N)nc([C@H](CC(N)=O)NC[C@H](N)C(N)=O)nc1C(=O)N[C@H](C(=O)N[C@H](C)[C@@H](O)[C@H](C)C(=O)N[C@H](C(=O)NCCc1nc(-c2nc(C(=O)NCCCCN=C(N)N)cs2)cs1)[C@@H](C)O)[C@@H](O[C@@H]1O[C@@H](CO)[C@@H](O)[C@H](O)[C@@H]1O[C@H]1O[C@H](CO)[C@@H](O)[C@H](OC(N)=O)[C@@H]1O)c1cnc[nH]1,-4.65%,–
CC(C)=CCC/C(C)=C/CC/C(C)=C/CC/C=C(\C)CC/C=C(\C)CCC=C(C)C,-1.49%,–
CCOc1cc(CC(=O)N[C@@H](CC(C)C)c2ccccc2N2CCCCC2)ccc1C(=O)O,29.5% [at 20.6 µM],–
CCC(O)c1ccccc1 (stereo not given),2.49%,–
c1ccc(-n2cnnn2)cc1,2.33%,–
CCCC(CCC)C(=O)OC1C[C@H]2CC[C@@H](C1)[N+]2(C)C (stereo not given in full),3.54%,–
Cc1c(O)c(=O)ccn1C,-5.7%,–
Nc1nc(/C(=C/CC(=O)O)C(=O)N[C@@H]2C(=O)N3C(C(=O)O)=CCS[C@H]23)cs1,-2.99%,–
C[C@]12O[C@H](C[C@]1(O)CO)n1c3ccccc3c3c4c(c5c6ccccc6n2c5c31)CNC4=O,-23.9%,–
CO[C@H]1C[C@@H]2CC[C@@H](C)[C@@](O)(O2)C(=O)C(=O)N2CCCC[C@H]2C(=O)O[C@H]([C@H](C)C[C@@H]2CC[C@@H](O)[C@H](OC)C2)CC(=O)[C@H](C)C=C(C)[C@@H](O)[C@@H](OC)C(=O)[C@H](C)C[C@H](C)/C=C/C=CC=C1C,–,inactive
CO[C@H](C(=O)[C@@H](O)[C@@H](C)O)C1Cc2cc3cc(O[C@H]4C[C@@H](O[C@H]5C[C@@H](O)[C@H](O)[C@@H](C)O5)[C@@H](O)[C@@H](C)O4)c(C)c(O)c3c(O)c2C(=O)[C@H]1O[C@H]1C[C@@H](O[C@H]2C[C@@H](O[C@H]3C[C@](C)(O)[C@H](O)[C@@H](C)O3)[C@H](O)[C@@H](C)O2)[C@H](O)[C@@H](C)O1 (stereo not given in full),11.9%,–
CC(C)[C@H](NC(=O)[C@H](CC(=O)O)NC(=O)[C@H](CCCCN)NC(=O)[C@@H](N)CCCN=C(N)N)C(=O)N[C@@H](Cc1ccc(O)cc1)C(=O)O (H-RKDVY-OH),4.76%,–
CC(C)NCC1CCc2cc(CO)c([N+](=O)[O-])cc2N1 (stereo not given),9.08% [at 20.6 µM],–
O=C1CC[C@@H](C(=O)N[C@H]2C[C@@H]2c2ccccc2)N1,-6.96%,–
O=C(CCCN1CCN2CCCC2C1)c1ccc(F)cc1 (stereo not given),1.11%,–
CCc1ncnc2cc(OC)c(OC)cc12,-12.2%,–
CC(C)(Oc1ccc(C2CCCc3ccccc32)cc1)C(=O)O (stereo not given),7.87%,–
CN[C@H](CC(C)C)C(=O)N[C@H]1C(=O)N[C@@H](CC(N)=O)C(=O)N[C@H]2C(=O)N[C@H]3C(=O)N[C@H](C(=O)N[C@@H](C(=O)O)c4cc(O)cc(O)c4-c4cc3ccc4O)[C@H](O)c3ccc(c(Cl)c3)Oc3cc2cc(c3O[C@@H]2O[C@H](CO)[C@@H](O)[C@H](O)[C@H]2O[C@H]2C[C@](C)(N)C(O)[C@H](C)O2)Oc2ccc(cc2Cl)[C@H]1O (stereo not given in full),-0.611%,–
O=C(O)c1ccc(NC2OC[C@@H](O)[C@H](O)[C@H]2O)cc1 (stereo not given in full),-1.15%,–
C=CC1=C(C(=O)O)N2C(=O)[C@@H](NC(=O)/C(=N/OCC(=O)O)c3csc(N)n3)[C@H]2SC1 (stereo in doubt),-4.11% [at 20.6 µM],–
